# This is a sample that favours compounds with a hit; in the whole collection about 1.2% have one here.
# RGS4-Gao reg: human RGS4-Galphao interaction regulation | P09471 | Multiplexed bead flow cytometry, RGS4-Galphao binding; actives lie on both sides | binding response (% of control), % at 10 µM | 220,000 compounds, 0.33% hits | AID 1415; in the data active = binding response below about 49% or above about 150%; inactive = in between;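 also: fluorescent Galphao activated with aluminum fluoride binding bead-coupled RGS4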
# Target sequence (P09471 whole entry, looked up): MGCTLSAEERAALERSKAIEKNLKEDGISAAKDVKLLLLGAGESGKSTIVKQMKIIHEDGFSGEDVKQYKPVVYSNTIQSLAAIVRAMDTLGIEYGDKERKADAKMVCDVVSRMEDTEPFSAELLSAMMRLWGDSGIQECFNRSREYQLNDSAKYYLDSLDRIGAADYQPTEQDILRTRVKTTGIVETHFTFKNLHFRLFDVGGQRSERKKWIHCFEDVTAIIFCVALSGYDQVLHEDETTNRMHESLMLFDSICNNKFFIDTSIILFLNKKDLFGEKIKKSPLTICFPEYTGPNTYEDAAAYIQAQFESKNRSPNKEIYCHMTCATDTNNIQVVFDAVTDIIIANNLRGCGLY
# RGS8-Gao reg: modulates binding of RGS8 to human Galphao; multiplexed bead flow cytometry; actives lie on both sides; response (percent of control binding), % at 10 µM; 220,000 compounds, 0.34% hits; in the data active = response below about 60% or above about 140%; inactive = in between;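 also: Galphao activated as the GDP aluminium fluoride complex binding bead-coupled RGS8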
# RGS7-Gao reg: regulators of human RGS7-Galphao interaction. AID 1439. 220,000 compounds, 0.35% hits. P09471. binding response (% of control), % at 10 µM. Multiplexed bead flow cytometry, RGS7-Galphao binding; actives lie on both sides; in the data active = binding response below about 49% or above about 150%; inconclusive = no clear call, values can overlap the other calls; inactive = in between;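 also: fluorescent Galphao held in activated GDP-AlF4 state binding bead-coupled RGS7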
# Avidin bead fluor: compound fluoresces at 488/530 nm on avidin beads; compound fluorescence 488/530 nm, flow cytometry; hits give high values; fluorescence (KMESF) at 10 µM; 220,000 compounds, 0.38% hits; AID 1775; in the data active = fluorescence above about 47
# RGS16-Gao HTS: RGS16-Galphao interaction regulator (human). O15492+P09471. bead-based flow cytometry RGS16-Galphao binding, fluorescence; actives lie on both sides. binding response (% of control), % at 10 µM. 220,000 compounds, 0.38% hits. AID 1441;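 also: Galphao activated by GDP with aluminum fluoride before binding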
# Target sequence (O15492 whole entry, looked up): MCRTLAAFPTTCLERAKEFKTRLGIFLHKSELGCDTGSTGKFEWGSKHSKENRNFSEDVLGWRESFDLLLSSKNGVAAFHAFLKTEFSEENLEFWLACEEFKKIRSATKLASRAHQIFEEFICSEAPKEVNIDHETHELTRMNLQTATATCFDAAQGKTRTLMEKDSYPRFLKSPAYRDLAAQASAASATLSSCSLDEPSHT
# Target sequence (P09471 whole entry, looked up): as the sequence (P09471 whole entry, looked up) above
# GSH bead fluor: GSH bead compound fluorescence profile | GSH beads flow cytometry, compound fluorescence 488/530 nm; hits give high values | fluorescence (KMESF) at 10 µM | 190,000 compounds, 0.25% hits | AID 1776; in the data active = fluorescence above about 89;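 also: glutathione beads carrying GST-tagged Bcl family fusion proteins plus one bare bead set; values are compound well signal with DMSO vehicle wells as background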
# RGS4-Gao HTS: modulates binding between human RGS4 and Galphao; shares compounds with RGS16-Gao HTS; multiplexed bead flow cytometry, RGS–Galpha-o binding; RGS4–Galpha-o binding response, % at 10 µM; 1,600 compounds, 99% hits; AID 1504;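 also: fluorescently labeled Galpha-o bound to GDP with aluminium fluoride binding biotinylated RGS beads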
# Avidin counter: interferes with biotinylated probe binding to avidin beads. inhibition, % at 10 µM. shares compounds with RGS16-Gao HTS. 1,700 tested, under 10 active. streptavidin beads, fluorescein-biotin binding, flow cytometry;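 active = inhibition above 50%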;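 also: median green fluorescence of gated singlet beads compared with DMSO control wells; 0% = DMSO wells and 100% = complete loss of bead fluorescence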
# RGS8-Gao confirm: confirmation of regulators of human RGS8-Galphao interaction; shares compounds with RGS16-Gao HTS; bead-based flow cytometry RGS8-Galphao binding, fluorescence; actives lie on both sides; binding response (% of control), % at 10 µM; 1,700 compounds, 3% hits; AID 1836; in the data active = binding response below about 72% or above about 130%; inactive = in between;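 also: Galphao activated as GDP AlF4 complex before binding bead RGS8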
# RGS7-Gao confirm: RGS7-Galphao interaction regulation, single point confirmation; 1,700 compounds, 7.8% hits; shares compounds with RGS16-Gao HTS; bead-based flow cytometry RGS7-Galphao binding; actives lie on both sides; response (percent of control binding), % at 10 µM; in the data active = response below about 75% or above about 130%; inactive = in between;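 also: fluorescent Galphao activated with GDP and aluminum fluoride binding bead-coupled RGS7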
# RGS16-Gao single: RGS16-Galphao interaction regulation, single point confirmation; shares compounds with RGS16-Gao HTS; bead-based flow cytometry, RGS16-Galphao binding; actives lie on both sides; response (% of control binding), % at 10 µM; 1,700 compounds, 4% hits; AID 1838; in the data active = response below about 74% or above about 130%; inactive = in between;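 also: Galphao activated as the GDP aluminium fluoride complex binding bead-coupled RGS16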
# RGS4-Gao single: confirmation of regulators of human RGS4-Galphao interaction | shares compounds with RGS16-Gao HTS | RGS4-Galphao binding, multiplexed bead flow cytometry; actives lie on both sides | binding response (% of control), % at 10 µM | 1,700 compounds, 4% hits; in the data active = binding response below about 74% or above about 130%; inactive = in between
# RGS19-Gao conf: confirmation of regulators of human RGS19-Galphao interaction. shares compounds with RGS16-Gao HTS. response (percent of control binding), % at 10 µM. 1,700 compounds, 5% hits. bead-based flow cytometry RGS19-Galphao binding; actives lie on both sides; in the data active = response below about 50% or above about 160%; inactive = in between;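 also: 100% = no compound control and 0% = blank background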
# Numbers without * were called inactive; u = inconclusive; x = no result shown; + = active, no number; [ ] = dose if it differs, or a comment. Unless noted, no rule for the calls is given here.
SMILES,RGS4-Gao reg,RGS8-Gao reg,RGS7-Gao reg,Avidin bead fluor,RGS16-Gao HTS,GSH bead fluor,RGS4-Gao HTS,Avidin counter,RGS8-Gao confirm,RGS7-Gao confirm,RGS16-Gao single,RGS4-Gao single,RGS19-Gao conf
CCCCc1c(C)nc2ccc(C(=O)OCC)cc2c1Cl,101,99,98,10,100,12,x,x,x,x,x,x,x
CCN(CC)CC(=O)n1c2c(c3ccccc31)CCCC2,81,71,78,7,-100*,9,81*,0,101,102,105,100,92
COc1ccc(Cl)cc1N(CC(=O)N/N=C/c1ccc(OC(C)C)cc1)S(=O)(=O)c1ccc(C)c([N+](=O)[O-])c1,100,104,93,12,103,5,x,x,x,x,x,x,x
CSCCC(NC(=O)c1cccc([N+](=O)[O-])c1)C(=O)O (configuration not stated),106,115,113,15,187*[activator],13,106*,0,100,99,100,98,91
O=c1ccc2cc(O)c(O)cc2o1,57,59*,58,3,38,19,57*,2,94,91,91,89,86
Cc1cc(C(=O)CSc2nc3ccccc3c(=O)n2C)c(C)n1Cc1ccc2c(c1)OCO2,+[activator],x,121,152*,+[activator],12,x,0,95,92,96,96,116
CN(C)[C@@H]1C(=O)C(C(=O)NCN2CCCC2)=C(O)[C@@]2(O)C(=O)C3=C(O)c4c(O)cccc4[C@@](C)(O)C3CC12 (some centres not stated),21*,18*,8.3*,-2,8,9,x,-2,53*,26*,54*,60*,35*
COc1ccc(OC)c(/C(O)=C/C(=O)C(=O)Nc2cc(C)ccc2OC)c1,49*,82,68,-1,710,29,x,0,89,75*,87,84,127
CN1CCN(c2cc(C(F)(F)F)nc3ccc(F)cc23)CC1,99,100,u,7,102,x,x,x,x,x,x,x,x
NC(=O)c1ccc(NC(=O)CN2CCN(c3ccc(Cl)cc3)CC2)cc1,38*,36*,34*,11,29,13,x,0,103,102,103,104,109
COC(=O)Cc1ccc(NC(=O)c2ccccc2Br)cc1,33*,28*,u,3,24*,16,x,0,99,98,100,98,99
Cc1cc(C(=O)CSc2nnc(-c3ccccc3)n2Cc2ccc3c(c2)OCO3)c(C)n1C,99,98,99,7,89,29,x,x,x,x,x,x,x
Cc1ccccc1-n1sc2cc(F)ccc2c1=O,90,37*,104,2,4.8*,7,90*,x,x,x,x,x,x
Cc1ccc(N=N/C(=C\O)C(=O)c2ccc(Cl)cc2)cc1,42*,59*,45*,15,43,6,x,-2,99,98,102,102,111
COCc1cc(C)nc(OCC(=O)N/N=C/c2ccc(O)cc2O)c1C#N,55,55*,58,11,31,7,55*,0,91,83,86,84,96
CC(C)c1ccc(OCC(=O)N(Cc2ccccc2)c2ccccn2)cc1,104,106,103,2,113,9,x,x,x,x,x,x,x
Cc1cc(OC(=O)c2ccc(S(=O)(=O)N3CCCCC3)cc2)c([N+](=O)[O-])c(=O)[nH]1,95,103,102,10,107,11,x,x,x,x,x,x,x
CC/C(=N\NC(=O)C(N)=O)c1ccccc1O,90,96,90,4,96,7,x,x,x,x,x,x,x
NC[C@@]12CCCC1C1CCC2C1 (some centres not stated),x,x,x,x,x,45,x,0,102,101,107,103,106
CC(=O)NC1CCCN(O)C(=O)/C=C(\C)CCOC(=O)C(NC(C)=O)CCCN(O)C(=O)/C=C(\C)CCOC(=O)C(NC(C)=O)CCCN(O)C(=O)/C=C(\C)CCOC1=O (configuration not stated),93,96,92,6,92,18,x,x,x,x,x,x,x
O=C(CO/N=C/c1ccccc1O)N1CCc2ccccc21,114,122,115,16,191*[activator],5,114*,-1,99,95,95,98,102
CCC(=O)NC(=S)Nc1ccc(NC(=O)c2ccc(Br)o2)cc1,100,98,103,10,97,17,x,x,x,x,x,x,x
COc1ccccc1N(CC(=O)NCC1CCCO1)C(=O)CNS(=O)(=O)c1ccc(Cl)cc1 (configuration not stated),102,102,u,7,100,x,x,x,x,x,x,x,x
O=C(CSc1ccc2ccccc2n1)NCc1ccc2c(c1)OCO2,21*,14*,u,0,11*,11,x,-4,103,107,106,102,101
CCC(=O)Nc1sc2c(c1C(N)=O)CCC2,16*,12*,7.2*,-2,-7.4*,22,x,-1,107,102,108,101,107
SMILES,RGS4-Gao reg,RGS8-Gao reg,RGS7-Gao reg,Avidin bead fluor,RGS16-Gao HTS,GSH bead fluor,RGS4-Gao HTS,Avidin counter,RGS8-Gao confirm,RGS7-Gao confirm,RGS16-Gao single,RGS4-Gao single,RGS19-Gao conf
CCN(CC(=O)NC(C)C)C(=O)[C@H](C)NC(=O)c1ccc(Br)cc1,97,101,93,18,104,10,x,x,x,x,x,x,x
Cn1c(CSCc2ccc(Cl)cc2)nnc1SCC(=O)Nc1nc2ccccc2s1,x,x,x,x,x,39,x,-1,98,101,99,102,103
N/C(CC(=O)NC1CCCCC1)=N\OCC(=O)Nc1ccc(Cl)c(Cl)c1,101,101,u,10,102,x,x,x,x,x,x,x,x
Cc1nn(C(C)C(=O)NCCCc2ccccc2)c(=O)c2cc3occc3n12 (configuration not stated),134,x,139,9,167,25,x,-2,93,88,95,93,80
Cc1ccc(C2=NNC3(CCOC(C)(C)C3)S2)cc1 (configuration not stated),101,103,102,8,99,9,x,x,x,x,x,x,x
Nc1nc(SCC(=O)Nc2ccccc2)[nH]c(=O)c1-c1ccccc1,x,x,x,x,x,36,x,0,98,96,101,99,106
